# Data taken from PubChem BioAssay AID1508601 (ICCB-Longwood Screening Facility, Harvard Medical School, 2020).
# Several values for one entry are separate records, joined by “and”; a condition that tells them apart may be missing. Equal entries are not always repeated. Hit rate of the full screen: of about 5,700 compounds, about 85 (1%) were called active. This is one part of a sample in which actives are shown more often than they occur. No stated cut-off is given here; in the data, active means p53-positive nuclei above about 36% (passing the limit was not always enough); inactive means the rest. More than one record can exist for a structure, and the calls need not agree.
# How the values were obtained:
# [1] = nuclear p53 accumulation, HPV+ cells – imaging, p53-positive nuclei imaging, 24 h, 48 h (AID 1508601); conditions: 24/48 h
# [2] = biological target: Cellular tumor antigen p53 (Homo sapiens) (UniProt P04637); assay: as above; conditions: 24/48 h, stronger effect = higher value
# Sequence of Cellular tumor antigen p53 (Homo sapiens) (P04637 whole entry, looked up): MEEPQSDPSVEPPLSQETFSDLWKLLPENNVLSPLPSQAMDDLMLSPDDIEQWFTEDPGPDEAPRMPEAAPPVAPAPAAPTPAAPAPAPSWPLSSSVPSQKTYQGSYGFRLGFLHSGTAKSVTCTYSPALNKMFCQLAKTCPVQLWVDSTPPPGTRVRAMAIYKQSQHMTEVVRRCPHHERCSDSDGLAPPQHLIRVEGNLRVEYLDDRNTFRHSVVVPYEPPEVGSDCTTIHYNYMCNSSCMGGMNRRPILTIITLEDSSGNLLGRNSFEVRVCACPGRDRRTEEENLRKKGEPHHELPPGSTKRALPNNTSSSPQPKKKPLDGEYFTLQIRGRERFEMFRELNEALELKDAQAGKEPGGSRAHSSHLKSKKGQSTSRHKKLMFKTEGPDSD
# [3] = measured here: cell number at 24 h, Library stock concentration: 3.33 mM
# [4] = measured here: cell number at 48 h, Library stock concentration: 3.33 mM
# [5] = Library stock concentration: 3.33 mM
# [6] = measured here: p53 positive nuclei at 24 h, Library stock concentration: 3.33 mM
compound,measurement,setting,value
CCN1CCN(Cc2ccc(NC(=O)c3ccc(C)c(Oc4ccnc5[nH]ccc45)c3)cc2C(F)(F)F)CC1,"nuclei count, normalised","[1]; measured here: cell number at 24 h, Library stock concentration: 80 uM",106%
same,"nuclei count, normalised","[1]; measured here: cell number at 24 h, Library stock concentration: 400 uM",105%
same,"nuclei count, normalised","[1]; measured here: cell number at 24 h, Library stock concentration: 2 mM",97.9%
same,"nuclei count, normalised","[1]; measured here: cell number at 24 h, Library stock concentration: 10 mM",101%
same,"nuclei count, normalised","[1]; measured here: cell number at 48 h, Library stock concentration: 80 uM",116%
same,"nuclei count, normalised","[1]; measured here: cell number at 48 h, Library stock concentration: 400 uM",108%
same,"nuclei count, normalised","[1]; measured here: cell number at 48 h, Library stock concentration: 2 mM",111%
same,"nuclei count, normalised","[1]; measured here: cell number at 48 h, Library stock concentration: 10 mM",112%
same,"p53-positive nuclei, normalised",[2]; Library stock concentration: 80 uM,-0.0678% (inactive)
same,"p53-positive nuclei, normalised",[2]; Library stock concentration: 400 uM,0.0485% (inactive)
same,"p53-positive nuclei, normalised",[2]; Library stock concentration: 2 mM,-0.223% (inactive)
same,"p53-positive nuclei, normalised",[2]; Library stock concentration: 10 mM,-0.127% (inactive)
same,"p53-positive nuclei, normalised","[2]; measured here: p53 positive nuclei at 24 h, Library stock concentration: 80 uM",-0.156%
same,"p53-positive nuclei, normalised","[2]; measured here: p53 positive nuclei at 24 h, Library stock concentration: 400 uM",-0.0165%
same,"p53-positive nuclei, normalised","[2]; measured here: p53 positive nuclei at 24 h, Library stock concentration: 2 mM",-0.102%
same,"p53-positive nuclei, normalised","[2]; measured here: p53 positive nuclei at 24 h, Library stock concentration: 10 mM",-0.00926%
COc1cccc2c1C(=O)c1c(O)c3c(c(O)c1C2=O)C[C@@](O)(C(=O)CO)C[C@@H]3OC1CC(N)C(OC2CCCCO2)C(C)O1 (stereo partly drawn),"nuclei count, normalised",[1]; [3],43.4%
same,"nuclei count, normalised",[1]; [4],38.3%
same,"p53-positive nuclei, normalised",[2]; [5],16.4% (inactive)
same,"p53-positive nuclei, normalised",[2]; [6],10.3%
COc1cccc2c1C(=O)c1c(O)c3c(c(O)c1C2=O)C[C@@](O)(C(=O)CO)CC3O[C@H]1CC(N)C(O)C(C)O1 (stereo partly drawn),"nuclei count, normalised",[1]; [3],45.5% and 23.6%
same,"nuclei count, normalised",[1]; [4],36.1% and 17%
same,"p53-positive nuclei, normalised",[2]; [5],21.6% (inactive) and 89.4% (active)
same,"p53-positive nuclei, normalised",[2]; [6],2.1% and 92.1%
C=C1C[C@H](O)[C@H](C/C=C\CCCC(=O)O)[C@H]1/C=C/C(=O)CCCCC,"nuclei count, normalised","[1]; measured here: cell number at 24 h, concentration not given here",111%
same,"nuclei count, normalised","[1]; measured here: cell number at 48 h, concentration not given here",105%
same,"p53-positive nuclei, normalised",[2]; concentration not given here,0.125% (inactive)
same,"p53-positive nuclei, normalised","[2]; measured here: p53 positive nuclei at 24 h, concentration not given here",-0.0213%
